Source: PubChem BioAssay (Tox21)
Inconclusive results are not listed. Active and inactive are the calls of the source. Calls come from the whole dose curve; as a rule, active = well fitted curve in the direction sought with a large enough effect in the repeat runs; inconclusive = weak or mixed curves; inactive = no such curve, though single readings can be large; an effect the other way counts as inactive or inconclusive.

Assays:
[1] = A CellTox Green Cytotoxicity Assay to monitor cytotoxicity in HEK293 cells - 40 hour (AID 1224871); note: nearly all actives have a fitted effect of over 45% in size
Method in brief: (§1)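 HEK293 cells, 600/well, were preincubated 5 hours and then exposed to compounds at 37 C for up to 40 hours. A cell-impermeant cyanine dye staining dead-cell DNA was read by fluorescence at 0, 8, 16, 24, 32 and 40 h time points.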

[2] = qHTS RealTime-Glo MT Cell Viability Assay in HEK293 cells - 16 hour (AID 1224872); note: top concentration of the series differs between compounds; nearly all actives have a fitted effect of over 50% in size
Method in brief: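 Luminescence generated by NanoLuc from substrate produced by living HEK293 cells served as the viability signal. Each value reflects the reading at its stated time point during continuous 40 h compound exposure at 37 C.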

[3] = qHTS RealTime-Glo MT Cell Viability Assay in HepG2 cells - 8 hour (AID 1224873); note: nearly all actives have a fitted effect of over 55% in size
Method in brief: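 Real-time viability: cells seeded at 600 per well together with NanoLuc and cell-permeant prosubstrate, compounds added after 5 h incubation. Luminescence tracked at 0, 8, 16, 24, 32 and 40 h of exposure.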

[4] = A CellTox Green Cytotoxicity Assay to monitor cytotoxicity in HEK293 cells - 24 hour (AID 1224875); note: series mostly up to about 77 µM; nearly all actives have a fitted effect of over 45% in size
Method in brief: as §1

[5] = A CellTox Green Cytotoxicity Assay to monitor cytotoxicity in HepG2 cells - 16 hour (AID 1224876); note: nearly all actives have a fitted effect of over 45% in size
Method in brief: (§2)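 HepG2 cells, 600/well, preincubated 5 h with CellTox Green dye, then exposed to Tox21 compounds in DMSO at 37 C for up to 40 h. Dead-cell DNA fluorescence read at the indicated time point.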

[6] = qHTS RealTime-Glo MT Cell Viability Assay in HepG2 cells - 32 hour (AID 1224877); note: nearly all actives have a fitted effect of over 55% in size
Method in brief: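 Tox21 10K library screened in qHTS format on HepG2 cells carrying RealTime-Glo reagents. Compounds were added after a 5 h preincubation, and the luminescent signal from continuous culture was measured repeatedly during 40 h treatment.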

[7] = A CellTox Green Cytotoxicity Assay to monitor cytotoxicity in HepG2 cells - 40 hour (AID 1224879); note: nearly all actives have a fitted effect of over 40% in size
Method in brief: as §2

[8] = qHTS RealTime-Glo MT Cell Viability Assay in HEK293 cells - 40 hour (AID 1224874); details: RealTime-Glo luminescence; max response: stronger effect = lower value; note: nearly all actives have a fitted effect of over 50% in size
Method in brief: (§3)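 600 cells/well were plated with the nonlytic NanoLuc/prosubstrate reagent, pre-incubated 5 h, then given 23 nL of compound in DMSO. Incubation at 37 C for 40 h, with luminescence from viable-cell-reduced substrate read repeatedly from 0 h.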

[9] = A CellTox Green Cytotoxicity Assay to monitor cytotoxicity in HepG2 cells - 24 hour (AID 1224878); note: nearly all actives have a fitted effect of over 45% in size
Method in brief: as §2

[10] = qHTS RealTime-Glo MT Cell Viability Assay in HEK293 cells - 0 hour (AID 1224880)
Method in brief: as §3
% is set by controls: 0 for no effect and ±100 for the full control effect.

CSC1=N[C@@](C)(c2ccccc2)C(=O)N1Nc1ccccc1
inactive: Potency [1] | Potency [2] | Potency [3] | Potency [4] | Potency [5] | Potency [6] | Potency [7]

O=C(Cl)c1ccccc1F
inactive: Potency [1] | Potency [2] | max response [8] -0.0017% | Potency [4] | Potency [5] | Potency [6] | Potency [9] | Potency [7] | Potency [10]

CN=C=O
inactive: Potency [1] | Potency [2] | max response [8] 8.4% | Potency [4] | Potency [5] | Potency [6] | Potency [9] | Potency [7] | Potency [10]
